# Experimental data taken from PubChem BioAssay AID504423 (Broad Institute, 2011).
# Several values for one entry are separate records, joined by “and”; a condition that tells them apart may be missing. Equal values may be shown once. The campaign covered roughly 340,000 compounds. About 260 (0.076%) were called active.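 The calls were made as follows: active = highest replicate inhibition at or above 60% at 9 µM, even if other replicates fall short; inactive = all replicates below 60% inhibition.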 Shown is part of a subset that was picked to be rich in actives.
# Tested on: Kaposi's sarcoma herpesvirus LANA C-terminal domain (residues 932-1162) DNA binding
# Assay: blockers of LANA C-terminal domain DNA interaction – biochemical, fluorescence polarization, FAM-LBS DNA, MBP-C-LANA, single point, primary screen (AID 504423);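 also: 0% = neutral control wells and 100% = 4 µM acridine orange control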
# Details: at 9 µM, stronger effect = higher value
row,Compound,inhibition
1,COCCCN(C(=O)Cn1ncc2c(=O)oc3ccc(C)cc3c21)C(C)c1ccncc1 (configuration not stated),1.23% (inactive)
2,Cc1cc(C)c(CN2CCN(C(=O)Cn3ccc(NC(=O)OCc4ccccc4)nc3=O)CC2)c(C)c1,1.66% (inactive)
3,CCCn1c(N)c(C(=O)CSc2nc3ccccc3c(=O)n2-c2ccc(OC)cc2)c(=O)[nH]c1=O,0.469% (inactive)
4,C=CCNc1nc(Nc2ccc(Cl)cc2)nc(OC)n1,-0.456% (inactive)
5,CCCCC(CC(C)O)c1n[nH]c(=S)n1-c1ccccc1 (configuration not stated),0.671% (inactive)
6,CCC(C)(C)NC(=O)C(c1ccccn1)N(C(=O)c1csnn1)c1ccccc1 (configuration not stated),-0.461% (inactive)
7,CCC1CCCCN1CCNC(=O)c1[nH]c(C)c(C(C)=O)c1C (configuration not stated),5.48% (inactive)
8,COc1cc(C(=O)NCc2ccc3c(c2)cc(C)n3C)cc(OC)c1OC,1.89% (inactive)
9,Cc1ccsc1C(=O)N[C@@H](C)c1nnc2ccccn12,1.44% (inactive)
10,C=CC1=C(C(=O)O)N2C(=O)[C@@H](NC(=O)/C(=N/OCC(=O)O)c3csc(N)n3)[C@H]2SC1,95.4% (active)
11,CC1CCN(C(=O)c2ccccc2NC(=O)Cc2ccccc2)CC1,2.17% (inactive)
12,CCC1OC(c2ccc([N+](=O)[O-])cc2)=Nc2ccccc21 (configuration not stated),1.55% (inactive)
13,CCCn1c(N)c(C(=O)CSc2nnc(-c3cccnc3)n2-c2ccc(C)cc2C)c(=O)[nH]c1=O,0.224% (inactive)
14,c1ccc2c(NC3C4CC5CC(C4)CC3C5)nc(N3CCOCC3)nc2c1 (configuration not stated),0.795% (inactive)
15,C=CC1=C(C(=O)O)N2C(=O)[C@@H](NC(=O)/C(=N\OCC(=O)O)c3csc(N)n3)[C@H]2SC1,22.9% (inactive)
16,Cc1ccc(NC(=O)Cn2cccc2C2=NC(c3ccccc3)CO2)c(C)c1 (configuration not stated),0.882% (inactive)
17,COc1ccc(CNCCCO)cc1OC,0.662% (inactive)
18,CCOC(=O)C1CCN(C(=O)Cn2nc(C)c3c(C)n(-c4ccccc4)nc3c2=O)CC1,-0.173% (inactive)
19,CCOc1ccc(N(CC)S(=O)(=O)c2cccc3nsnc23)cc1,3.87% (inactive)
20,O=C(CN(c1ccc2c(c1)OCCO2)S(=O)(=O)c1ccccc1)Nc1ccc2c(c1)OCO2,-0.247% (inactive)
21,Cn1cc(S(=O)(=O)N2CCC(Cc3ccccc3)CC2)c(=O)n(C)c1=O,1.59% (inactive)
22,CS(=O)(=O)N1CCC(C(=O)N2CCN(c3ccccc3)CC2)CC1,-0.437% (inactive)
23,Cc1cc(Br)ccc1NC(=O)CN(C)C(=O)CN1C(=O)NC2(CCCC2)C1=O,0.321% (inactive)
24,Nc1ccc2nc3c(=O)[nH]c(=S)[nH]c3nc2c1,81% (active)
25,O=C(C1CCN(S(=O)(=O)c2ccc(Br)s2)CC1)N1CCN(C2CCCCC2)CC1,-0.326% (inactive)
26,CCCN(C(=O)COC(=O)CNS(=O)(=O)c1ccc(NC(C)=O)cc1)C1CCS(=O)(=O)C1 (configuration not stated),-0.76% (inactive)

row,Compound,inhibition
1,CSc1nc(-c2ccccc2)nc(C(Cl)Cl)n1,1.16% (inactive)
2,OCCC1CN(Cc2ccc3nsnc3c2)CCN1C1CCCC1 (configuration not stated),-1.26% (inactive)
3,O=C1COc2c1ccc(O)c2O,105% (active)
4,O=C(Nc1cc(-c2ccccc2)nn1-c1ccccc1F)c1ccc([N+](=O)[O-])cc1,-1.47% (inactive)
5,CN(CCOc1ccc(CC2SC(=O)NC2=O)cc1)c1ccccn1 (configuration not stated),14.3% (inactive) and -2.59% (inactive)
6,C(=N/N1CCN(c2ccccc2)CC1)/c1cccs1,-0.282% (inactive)
7,CCCN(CC(=O)Nc1ccc(OC)c(OC)c1)CC(=O)Nc1ccc(F)c(F)c1F,3.86% (inactive)
8,Cc1cc(/C=N/NC(N)=O)c(C)n1C1CCCCC1,-1.79% (inactive)
9,COc1ccccc1-c1c(C#N)c(N)nc2c1CCC2,1.17% (inactive)
10,CCCCCNC(=O)C1c2ccccc2Oc2ccccc21,-0.323% (inactive)
11,COc1cccc2c1CCC(NC(C)=O)C2=O (configuration not stated),-1.29% (inactive)
12,CS(=O)(=O)c1ccc2nnn(OCC(=O)Nc3cccc(C#N)c3)c2c1,0.484% (inactive)
13,CCCCN(CCCC)CCCNC(=O)CN1C(=O)COc2ccc(S(=O)(=O)N3CCC(C)CC3)cc21,0.15% (inactive)
14,CC(=O)Nc1ccc(S(=O)(=O)N(C)CC(=O)NCCC2=CCCCC2)cc1,0.609% (inactive)
15,CCNC(=O)COc1cc(C)c(Br)c(C)c1,0.138% (inactive)
16,C=CCN(Cc1nc(-c2cc(OC)c3c(c2)OCO3)oc1C)C1CCS(=O)(=O)C1 (configuration not stated),-0.881% (inactive)
17,CCC(Cc1ccccc1)NC(=O)C1CCCCC1 (configuration not stated),1.4% (inactive)
18,O=C(CN1CCSCC1)N/N=C/c1ccc(F)cc1F,-0.674% (inactive)
19,COc1cccc(CNC(=O)C2CCCN(c3ncnc4c3nc3n4CCCCC3)C2)c1 (configuration not stated),0.109% (inactive)
20,COc1cccc(COC(=O)C2CCN(S(=O)(=O)c3ccc(Cl)cc3)CC2)c1OC,0.51% (inactive)
21,CCCN(CC(=O)NC(=O)NC1CCCCC1)CC(=O)Nc1cc(Cl)ccc1Cl,-0.226% (inactive)
22,O=c1[nH]nc(SCCS(=O)(=O)c2ccc(F)cc2)n1-c1ccccc1C(F)(F)F,-0.936% (inactive)
23,c1ccc(CNc2ncnc3[nH]ncc23)cc1,-0.81% (inactive)
24,CC(C)(C)NC(=O)CN1CCC(NC(=O)C23CC4CC(CC(C4)C2)C3)CC1,0.793% (inactive)
25,COc1cccc2c1C(=O)c1c(O)c3c(c(O)c1C2=O)CC(O)(C(C)=NNC(=O)c1ccc(Cl)c(Cl)c1)CC3OC1CC(N)C(O)C(C)O1 (configuration not stated),102% (active)
26,CCCn1nc(NC(=O)C(C)C)c2cc3cc(OC)ccc3nc21,-1.15% (inactive)

row,Compound,inhibition
1,O=C1OC(Cc2ccccc2)C(c2ccccc2)C1=O (configuration not stated),0.23% (inactive)
2,O=C(c1ccccc1)N1CCC(CC2CC(c3ccc(Cl)cc3)=NO2)(C(=O)NCC2CCCCC2)CC1 (configuration not stated),2.87% (inactive)
3,Oc1c(Cl)cc(Cl)c(Cl)c1Cc1c(O)c(Cl)cc(Cl)c1Cl,-0.191% (inactive)
4,Cc1ccc(CNC(=O)C(=O)c2cn(CC(=O)N3CCCC3)c3ccccc23)cc1,2.35% (inactive)
5,CC(NC(=O)CN(C)S(=O)(=O)c1ccc(F)cc1)C1CC2CCC1C2 (configuration not stated),-0.793% (inactive)
6,Cc1ccc(N2CCN(C(=O)c3cccs3)CC2)c(C)c1,0.336% (inactive)
7,CN1CCC2(CC1)NC(=O)NC2=O,0.656% (inactive)
8,O=C1COc2ccc(C(=O)COC(=O)c3cccnc3Cl)cc2N1,4.34% (inactive)
9,Cc1cc(C)c(S(=O)(=O)c2ccc(F)cc2C)c(=O)[nH]1,-0.026% (inactive)
10,CCCOc1ccc(Cc2c(O)nc(N)[nH]c2=O)cc1C,3.16% (inactive)
11,CC(=O)Oc1cc2c(C(=O)NCCN3CCOCC3)c(C)oc2c2ccccc12,-0.716% (inactive)
12,O=C(c1ccco1)N(Cc1nc2ccccc2c(=O)[nH]1)C1CCCC1,1.54% (inactive)
13,O=C(CN1CCN(c2ncccn2)CC1)Nc1ccccc1C(F)(F)F,-0.265% (inactive)
14,CCOC(=O)C1=C(O)/C(=C/c2ccc(OCC(=O)Nc3ccc(C)cc3)cc2)N=C1C,0.825% (inactive)
15,COc1ccc(/C(=N\O)c2nccc3cc(OC)c(OC)cc23)cc1OC,0.0523% (inactive)
16,COC(=O)c1cc(NC2c3ccccc3C(=O)N2c2ccc(Cl)cn2)cc(C(=O)OC)c1 (configuration not stated),-1.05% (inactive)
17,COc1cccc(Cn2cnc3c([N+](=O)[O-])c(C)c(C)cc32)c1,-1.77% (inactive)
18,CCCN(CCC)C(=O)C1c2ccccc2Oc2ccccc21,88.3% (active)
19,CN(C)/C=C(/C(=O)c1ccccc1Cl)S(C)(=O)=O,0.122% (inactive)
20,CCOc1cc(C(=O)OCC(=O)Nc2cccc(C)c2)ccc1OCC(=O)N1CCOCC1,0.789% (inactive)
21,CC(=O)c1ccc(N2C(=NC(=O)C(C)C)SC3CS(=O)(=O)CC32)cc1 (configuration not stated),-0.954% (inactive)
22,Cc1cc(/C=N/Nc2ccc([N+](=O)[O-])cn2)c(C)n1-c1cccc(C(=O)O)c1,64.5% (active)
23,O=C(c1ccc(F)cc1)C1CCN(Cc2cn[nH]c2-c2ccccc2)CC1,1.59% (inactive)
24,Cc1cc([N+](=O)[O-])nn1CC(=O)Nc1ccc(Cc2ccncc2)cc1,0.568% (inactive)
25,COC(=O)C[n+]1cccc2ccccc21,70.1% (active)
26,CCOC(=O)c1sc(/N=C/Nc2nc(C)c(C(=O)OCC)s2)nc1C,-0.364% (inactive)

row,Compound,inhibition
1,CCOC(=O)C1=C(O)/C(=C/c2cc(C)n(-c3ccccc3)c2C)N=C1C,73.6% (active)
2,Cc1ccccc1CN1C[C@@H]2C[C@@H](c3cn(C)nc3-c3ccccc3)N3CCC[C@@]23C1=O,-1.95% (inactive)
3,Cc1sc2ncn(CC(=O)NCCCC(=O)NCc3ccc(F)cc3)c(=O)c2c1C,0.451% (inactive)
4,Cc1nc2ccc(NC(=O)N3CCC(c4ccccc4)C3)cc2nc1C (configuration not stated),-3.95% (inactive)
5,Cc1c(C=O)n(C)n(-c2ccccc2)c1=O,0.314% (inactive)
6,Cc1cc(C#N)c(SCC(N)=O)nc1-c1ccc(F)cc1,-0.398% (inactive)
7,CCN(CC(=O)NC(C)C)C(=O)CCNC(=O)c1ccc(Cl)cc1,-0.0284% (inactive)
8,CCCn1c(N)c(C(=O)CSc2nnc3n2CCCCC3)c(=O)[nH]c1=O,-2.38% (inactive)
9,COC(=O)C1=C(O)/C(=C/c2ccc(OCC(=O)Nc3ccccc3)cc2)N=C1C,0.272% (inactive)
10,CC1(C)N=C(c2ccccn2)C(C)(C)N1O,0.432% (inactive)
11,COc1ccc(C2c3ccc(O)cc3Oc3ncn(CCCO)c(=N)c32)cc1OC (configuration not stated),90.6% (active)
12,CC(=O)Nc1ccc(SCC(=O)Nc2ccccc2Oc2ccccc2)cc1,1.36% (inactive)
13,O=C(Nc1ccc2sc3ccccc3c(=O)c2c1)c1ccccc1Cl,-0.526% (inactive)
14,CCn1c(=S)sc2c(=O)n(CC(=O)Nc3cccc(Br)c3)c(C)nc21,-0.393% (inactive)
15,CC(=O)c1nnn(-c2ccc(Cl)cc2C#N)c1C,-3.28% (inactive)
16,COc1cccc(-c2nc3n(n2)C(c2ccccc2Cl)C(C(N)=O)=C(C)N3)c1 (configuration not stated),-1.68% (inactive)
17,COC(=O)c1c(C)oc(C)c1S(=O)(=O)Nc1ccc(C(C)C)cc1,-0.597% (inactive)
18,CCC(CC)c1nnc(NC(=O)C2CCN(C(=O)c3ccco3)CC2)s1,0.307% (inactive)
19,Oc1ccc(-c2nc3ccccc3nc2-c2ccc(O)cc2O)c(O)c1,2.95% (inactive)
20,Cc1ccc(S(=O)(=O)/N=C(\N)c2ccc(F)cc2)cc1,-0.0435% (inactive)
21,CCN(CC(=O)Nc1ccc(OC)cc1)C(=O)c1ccc(Cl)c(S(=O)(=O)N2CCCC2)c1,3.81% (inactive)
22,CCCCNS(=O)(=O)c1ccc(S(=O)(=O)n2cnc3ccccc32)cc1,0.219% (inactive)
23,COc1cc(/C=C/C(=O)O)cc(S(=O)(=O)Nc2ccccc2SC)c1OC,2.56% (inactive)
24,CSc1ccc(S(=O)(=O)NCC(=O)OCC(=O)NC2(C#N)CCCCC2)cc1[N+](=O)[O-],-0.312% (inactive)
